Hit rate of the full screen: of about 1,000 compounds, about 550 (55%) were called active. No stated cut-off is given here; in the data, active means inhibition above about 50%; inactive means the rest. So high a share suggests a set chosen from earlier hits. The list is a sample of the results.
Experiment: yeast-expressed human NALP3 blockade, retest – luminescence, single concentration, confirmation (AID 488794)
Conditions: yeast expressing human NALP3, luminescence read-out; at 10 µM; stronger effect = higher value

| Structure (SMILES) | inhibition |
| --- | --- |
| CC(C)C(=O)N1CCN(CCN=CC2=C(O)CC(c3ccco3)CC2=O)CC1 (stereo unspecified) | 62.1% (active) |
| O=C(Nc1ccccc1Cl)/C(Cl)=C(\Cl)S(=O)c1ccccc1 (stereo unspecified) | 74.7% (active) |
| CCCN(CC1CC1)C(=S)NC(=O)c1ccccc1Br | 38.8% (inactive) |
| COc1ccccc1OCc1nc2ccccc2s1 | 43.2% (inactive) |
| Cc1ccc(CSc2nsc(C)c2C#N)cc1 | 48.2% (inactive) |
| Cc1cc(C)c(/C=C2\C(=O)Nc3ccccc32)[nH]1 | 36.6% (inactive) |
| O=[N+]([O-])c1cccc(/C=N/Nc2ncc(Br)cn2)c1 | 33.4% (inactive) |
| O=C1CSC(=S)N1c1ccc(O)cc1 | 59.4% (active) |
| O=C(NCc1ccc2c(c1)OCO2)c1c(O)nc2sccn2c1=O | 38.4% (inactive) |
| Cc1c(C(=O)N2CCCc3ccccc32)oc2ccccc12 | 47.9% (inactive) |
| O=C(Nc1ccc(Oc2ccccc2)cc1)c1ccco1 | 35.9% (inactive) |
| Cc1ccc(OCc2nc(C#N)c(N3CCCC3)o2)cc1 | 53.5% (active) |
| CC(C)n1c(COc2ccccc2)nc2ccccc21 | 47.7% (inactive) |
| O=[N+]([O-])c1c(NCCO)cc(Sc2nc3ccccc3s2)c2nonc12 | 48% (inactive) |
| CCc1noc(C)c1C(=O)Nc1nc2ccc(OC)cc2s1 | 55.5% (active) |
| N#Cc1nc(Cc2ccccc2)oc1NCCc1ccccc1 | 36.6% (inactive) |
| CCCNc1ncnc2sc(C)c(C)c12 | 36.4% (inactive) |
| Oc1ccc(Br)cc1/C=N/Nc1ccccn1 | 43.2% (inactive) |
| Fc1ccccc1-c1cc2cc3c(cc2cn1)OCO3 | 39% (inactive) |
| CN=C1C=C/C(=N/N=c2\ccn(O)cc2C)C=C1C | 57.2% (active) |
| O=C(Oc1c(-c2ccco2)oc2ccccc2c1=O)c1cccnc1 | 68.5% (active) |
| Nc1c(-c2cccc(Cl)c2)cnn1-c1cccc([N+](=O)[O-])c1 | 52.1% (active) |
| O=[N+]([O-])/C=C/c1ccc2c(ccn2Cc2ccccc2)c1 | 96.3% (active) |
| O=C(CSc1ncnc2c1oc1ccccc12)NC1CCCC1 | 25.1% (inactive) |
| Cc1cc(C)nc(NC(=O)Nc2ccccc2C(F)(F)F)n1 | 34.8% (inactive) |
| Cc1ccc2cccc(S(=O)(=O)N3CCN(c4ccccc4F)CC3)c2n1 | 47.8% (inactive) |

| Structure (SMILES) | inhibition |
| --- | --- |
| CC1(C)CCSC(/C=C/c2ccccc2)=N1 | 79.8% (active) |
| Cc1ccc(OCc2nc3ccccc3n2C)cc1 | 57.2% (active) |
| CC(=NCc1ccc2c(c1)OCO2)C1=C(O)c2ccccc2C1=O | 63.9% (active) |
| Cc1cc(C(=O)COc2ccc(Br)cc2F)c(C)n1C1CC1 | 49.4% (inactive) |
| O=C(CC(O)(C(F)(F)F)C(F)(F)F)Nc1ccc(Cl)c(Cl)c1 | 99.8% (active) |
| COc1cc(N2C(=O)CSC2=S)cc(OC)c1OC | 35.6% (inactive) |
| Cn1c(=O)c(C(=O)Nc2ncccn2)c(O)c2ccccc21 | 60.2% (active) |
| Cc1cccc(NC(=S)NC(=O)c2ccc(Br)o2)c1 | 65.7% (active) |
| O=C(COc1ccccc1F)Nc1nc(-c2ccccn2)cs1 | 37.1% (inactive) |
| CCOC(=O)c1c(C)[nH]c(C(=O)COc2ccc3c(c2)OCO3)c1C | 54.5% (active) |
| CN(C)c1ccnc2sc(C(=O)c3ccccc3)c(N)c12 | 53.6% (active) |
| O=C(Nc1ccc2oc(-c3ccccc3F)nc2c1)c1ccco1 | 71.3% (active) |
| C[C@@H]1C[C@@H]2O[C@H]2/C=C\C=C\C(=O)Cc2c(Cl)c(O)cc(O)c2C(=O)O1 | 66.2% (active) |
| Cc1ccc(-c2nn(C(C)(C)C)c3ncnc(N)c23)cc1 | 63.2% (active) |
| CCN(CC)c1ccc(/C=N/Nc2nc(C)cc(C)n2)c(O)c1 | 63% (active) |
| COc1ccccc1C(=O)Nc1ccc(NC(=O)c2ccco2)c(C)c1 | 32.3% (inactive) |
| CC(C)Sc1ncnc2c1cnn2-c1ccccc1 | 46.2% (inactive) |
| O=C(CSc1ccc(-c2ccc(-n3cccn3)cc2)nn1)Nc1ccc([N+](=O)[O-])cc1 | 18.1% (inactive) |
| CCc1cc(C(=O)Nc2nnc(C3CC3)s2)sc1C | 40.9% (inactive) |
| CC(=O)[C@@]12O[C@@H]1C[C@H]1[C@@H]3CC[C@H]4C[C@@H](O)CC[C@]4(C)[C@H]3CC[C@@]12C | 38.2% (inactive) |
| Cc1ccnc(Nc2nc3ccccc3s2)n1 | 27.6% (inactive) |
| Cn1c(=NC(=O)c2ccco2)sc2cccc(F)c21 | 34.1% (inactive) |
| Cc1ccc(O)c(NC(=O)c2cc(-c3ccco3)on2)c1 | 63.7% (active) |
| CCSc1nc2sc3c(c2c(=O)n1-c1ccc(C)cc1)CCN(C)C3 | 44.3% (inactive) |
| Oc1c(Cl)cc(Cl)c(Cl)c1Cc1c(O)c(Cl)cc(Cl)c1Cl | 98.5% (active) |

Reference: PubChem BioAssay AID488794 (Sanford-Burnham Center for Chemical Genomics, 2010)
